Measured values taken from PubChem BioAssay (NCI).
“And” between values parts separate entries of the source, which are not always exact repeats. Equal entries are not always repeated. About 83,000 compounds went through this panel and 20% of them were active in at least one assay; those are over-represented in the sample as a whole.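 Growth was measured after 48 h exposure to one concentration of compound in 96-well plates. Values under 10 count as active.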 Unmarked numbers belong to inactive results. The source made the active and inactive calls.

tested on: MDA-MB-468 breast; experiment: NCI-60 one-dose screen, 48 h (100 = growth as untreated, 0 = no growth, -100 = all killed); details: 10 µM unless noted

Row | Structure (SMILES) | growth
1 | CCCCCCCCCCCC[N+]1(CCCCCCCCCCCC)CCCC(C)C1 (stereo not given) | -89.7% (active)
2 | CC(C)CSc1nc(Nc2ccccc2)c(C#N)c(-c2ccc(F)cc2)n1 | 16.4%
3 | CNCCCNc1nc2ccccc2c2c(=O)c3cc(OC)ccc3sc12 | 24.8%
4 | NCCCNc1nc2ccccc2c2c(=O)c3cc(C(F)(F)F)ccc3sc12 | -49.1% (active)
5 | COC(=O)C(Sc1ccc(Cl)cc1)C1SC(=S)N(Cc2ccccc2)C1=O (stereo not given) | 94.7%
6 | CNc1ccc(Cl)cc1S(=O)(=O)c1ccccc1[N+](=O)[O-] | 72.7%
7 | Clc1nc(Nc2ccccc2)nc(Nc2ccccc2)n1 | 57.3%
8 | Oc1cccc(Nc2nc(-c3ccccn3)cs2)c1 | 110%
9 | CC(C)NC[C@@H](C(=O)N1CCN(c2ncnc3c2[C@H](C)C[C@H]3O)CC1)c1ccc(Cl)cc1 | -18.7% (active)
10 | Cl.Fc1c[c-]c(-c2ccccn2)c(F)c1.[Pt].c1ccc([PH+](c2ccccc2)c2ccccc2[PH+](c2ccccc2)c2ccccc2)cc1 | -85.8% (active)
11 | COc1cc(NC(=O)CSc2nc3ccc(C)cc3c(=O)n2-c2ccccc2)cc(OC)c1OC | 69.8%
12 | COc1ccc2c(c1OC)O/C(=C\c1ncc([N+](=O)[O-])n1C)C2=O | 69.9%
13 | CC1CC(C)/C(=N/NC(N)=O)C(C(O)CC2CCC(=O)NC2=O)C1 (stereo not given) | 46.9%
14 | COc1ccc(OC)c(CCn2cncc2-c2c[nH]c3cc(Br)ccc23)c1 | -5.69% (active)
15 | c1ccc2c(-c3nccs3)c[nH]c2c1 | 91.3%
16 | O=S(=O)(NCCCNc1nccc(-n2cnc3ccccc32)n1)c1ccc(F)cc1 | 50.2%
17 | COC(=O)CNC(=O)C(=O)c1c(O)c(O)c(C(C)C)c2cc(C)c(-c3c(C)cc4c(C(C)C)c(O)c(O)c(C(=O)C(=O)NCC(=O)OC)c4c3O)c(O)c12 | 15.8%
18 | CC1OC(Oc2c(-c3ccc(O)c(O)c3)oc3cc(O)cc(O)c3c2=O)C(O)C(O)C1O (stereo not given) | 102%
19 | N#Cc1cn(Cc2ccc(Cl)cc2Cl)c(C(=O)c2ccc(Br)cc2)c1N | 75.5%
20 | Nc1ncnc2c1N=C(c1ccc3c(c1)OCO3)CC(c1cccc(Nc3ccnc4cc(C(F)(F)F)ccc34)c1)N2 (stereo not given) | 86.6%

Row | Structure (SMILES) | growth
21 | S=C(Nc1ccccc1)c1ccccn1 | 101%
22 | NS(=O)(=O)N(c1cc(C(F)(F)F)cc(C(F)(F)F)c1)C1CCN(Cc2ccc(C(F)(F)F)cc2)CC1 | -42.5% (active)
23 | C=C(c1ccc(C(=O)NCCCn2ccnc2)cc1)c1cc2c(cc1C)C(C)(C)CCC2(C)C | -5.41% (active)
24 | c1ccc2c(-c3c[nH]c4ccccc34)c3c(cc2c1)[nH]c1ccccc13 | 53.8%
25 | Cn1cc(-c2csc(-c3cn(CCCN4CCOCC4)c4ccccc34)n2)c2cccnc21 | 65.1%
26 | C=C1CCC2C3(C)COC(c4ccc(SC)cc4)OC3CCC2(C)C1C/C=C1/C(=O)OCC1O (stereo not given) | 77.4%
27 | N=C1CCC(=N)c2c1c(O)c1ccccc1c2O | 93.7%
28 | COc1ccc(Cn2cc3c(c2-c2cc(OC)c(OC)c(OC)c2)CCc2c(CN4CCCC4)noc2-3)cc1 | 50.7%
29 | N#CSCC1CC(O)(c2ccccc2)C(c2ccccc2)C(c2ccc(Cl)cc2)O1 (stereo not given) | -58.9% (active)
30 | COc1ccc(-c2nn(-c3cccc(Cl)c3)cc2/C=C2\NC(=S)N(c3ccc(Cl)cc3)C2=O)cc1 | -56.7% (active)
31 | O=C(Cc1ccc(F)c(F)c1)Nc1cc(C2(C(F)(F)F)CC2)nn1Cc1ccccc1 | -33.1% (active)
32 | Cc1ccc(C2CC(c3ccc(Nc4nc(NCCO)nc(NCCO)n4)cc3)=NN2c2ccc(Cl)cc2)cc1 (stereo not given) | 73.2%
33 | COc1ccc(-c2nc3ccc(-c4nnc(SCC(=O)Nc5ccc(C(=O)/C=C/c6ccccc6)cc5)o4)cc3[nH]2)cc1OC | 104%
34 | Cn1cnc(-c2cc3nccc(Oc4ccc(NC(=S)NC(=O)Cc5ccccc5)cc4F)c3s2)c1 | 103%
35 | CS(=O)(=O)c1ccc(-c2nn(-c3ccccc3)cc2/C=N/NC(=O)c2ccncc2)cc1 | 99%
36 | C/C(=N\NC(N)=S)c1nc2ccc(Cl)cc2[nH]1 | 44.2%
37 | CCCCN(C=S)CCCC | 101%
38 | COc1cc(OC)cc(C2C(C#N)=C(N)Oc3c2ccc2ccc(O)cc32)c1 (stereo not given) | -16.6% (active)
39 | O=C(/C=C/c1ccccn1)c1ccccc1O | 41.6% and 70.3%
40 | Cc1nc2sc(C(=O)Nc3cccc4c3OCCO4)c(N)c2cc1C(C)O (stereo not given) | 3.42% (active)
